We go through four molecules from PubChem BioAssay.

Where “and” joins values, the source holds several entries; their conditions need not be identical. Equal values may be shown once. Results filed as inconclusive are left out. Calls of active or inactive are those of the source. Unless noted, no rule for the calls is given here.

A short description of assay [1]: rapamycin-like changes in RPL19A-GFP expression – cell-based, S. cerevisiae, multiplex flow cytometry, primary screen (AID 1862; in the data active = percent of DMSO control GFP below about 86%;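 also: lower values mimic rapamycin by blocking the RPL19A rise seen in DMSO cells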). The settings on record: S. cerevisiae RPL19A-GFP strain, flow cytometry fluorescence, 3 h; at 10 µM; stronger effect = lower value. (A flow cytometer gives signals particle by particle.)
A short description of assay [2]: TOR pathway GLN3 branch reporter MEP2-GFP changes – S. cerevisiae, multiplex flow cytometry, primary screen (AID 1867;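 active = GFP response, as percent of the DMSO control, above the screen-wide mean plus 3 SD, about 139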;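 also: median GFP channel fluorescence of barcode-gated MEP2-GFP cells measured by flow cytometry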). Particulars: S. cerevisiae MEP2-GFP strain, 3 h, at 10 µM, stronger effect = higher value.
Assay [3] is described as follows: TOR pathway RTG branch CIT2 reporter changes – S. cerevisiae, GFP fusion, multiplex flow cytometry, primary screen (AID 1870;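 active = percent response above a set limit, the screen-wide mean plus 3 SD, cut at about 130% in these data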;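 also: barcoded CIT2-GFP strain pooled with four other GFP strains with rapamycin as positive control; median GFP fluorescence per well over plate mean of DMSO wells so 100% = DMSO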). The settings on record: S. cerevisiae CIT2-GFP expression, 3 h, at 10 µM, stronger effect = higher value.
Assay [4] can be described thus: TOR pathway LAP4-GFP level changes – S. cerevisiae, multiplex flow cytometry, primary screen (AID 1873;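 active = GFP signal, as percent of the solvent control, above the screen mean plus 3 SD, about 149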). Particulars: S. cerevisiae LAP4-GFP expression, 3 h, at 10 µM, stronger effect = higher value.
A short description of assay [5]: yeast AGP1-GFP level changes, GLN3 branch – cell-based, multiplex flow cytometry, S. cerevisiae, primary screen (AID 1887;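 active = GFP signal above the screen-wide mean plus 3 SD, that is over about 124.5% of the solvent control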;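 also: AGP1-GFP fusion strain of S. cerevisiae within a five-strain barcoded multiplex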). Particulars: 3 h, at 10 µM, stronger effect = higher value.
Assay [6] can be described thus: reduced mouse 2C T cell binding to pMHC/ICAM-1 vesicles – MLPCN validation set, flow cytometry, LFA-1/ICAM-1 modulator project, pilot screen (AID 2523;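 active = response below a set limit, under 55% cells CD8-positive and vesicle-bound, and CD8 cells' 90th-percentile brightness under 279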;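 as to vesicle binding response: mean PE anti-B7-1 fluorescence of CD8+ cells relative to row control; 100% = QL9-loaded vesicles with DMSO vehicle in the same plate row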). Particulars: 2C mouse CD8+ T cells, at 7 µM, stronger effect = lower value; double positive events: measured here: CD8+/vesicle+ event percentage.
Assay [7] addresses Integrin beta-1 (Homo sapiens) + Integrin alpha-4 (Homo sapiens) (UniProt P13612+P05556). In words: alpha4beta1 integrin LIBS antibody binding reduction – U937 cells, HUTS-21 mAb, flow cytometry, validation set, VLA-4 allosteric modulator project, pilot screen (AID 2674;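 active = inhibition above 50%, about 3 SD of the validation set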;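 also: antibody binding induced by the VLA-4 ligand LDV present at three times its Kd; 0% = LDV ligand with antibody and no compound and 100% = antibody without LDV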). Particulars: HUTS-21 LIBS mAb binding, at 6.7 µM, stronger effect = higher value.
Assay [8] in a line: calorie-restriction mimetic ROS inhibitors, yeast – validation compound set, pilot screen (AID 2706;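 active = superoxide response below 65% of plate, a cut near 3 SD across the whole screen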;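 also: yeast exposed to compound for one week at 30 degrees C before staining; 100% = mean of all compound wells on the same plate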). Particulars: S. cerevisiae aging, superoxide DHE fluorescence; at 10 µM; stronger effect = lower value.
In assay [9] the target is Beta-adrenergic receptor kinase 1 (Homo sapiens) (UniProt P25098). Description: GRK2 binders displacing RNA aptamer, biochemical, validation, human GRK2, bead flow cytometry (AID 488806;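 active = aptamer binding inhibition above 30%, about 3 SD of noise from non-fluorescent compounds; inactive = inhibition at or below 30%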). Particulars: bead-bound GRK2, FAM-aptamer displacement, at 10 µM, stronger effect = higher value.
Assay [10] has as its target Beta-2 adrenergic receptor (Homo sapiens) (UniProt P07550). In words: agonist-induced loss of surface beta2AR – cell-based, FAP fluorogen, flow cytometry, validation set, pilot screen (AID 504459;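 active = percent response above 42, roughly 3 SD of non-fluorescent test compounds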;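 also: agonist-driven loss of surface beta2AR via internalization measured by FAP dye flow cytometry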). The settings on record: Am2.2-beta2AR cells, at 10 µM, stronger effect = higher value.
Assay [11] deals with AP-2 complex subunit beta (Homo sapiens) (UniProt P63010). In words: beta-arrestin/AP2 interaction blockers – biochemical, validation set, GST-AP2 beads, flow cytometry, pilot screen (AID 504541;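 active = inhibition above 54%, about 3 SD of non-fluorescent compounds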;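 also: AP2 carries R879A mutation and is captured from E. coli lysate; bead-bound FITC arrestin peptide fluorescence measuring arrestin peptide binding to AP2; 0% = DMSO wells and 100% = excess unlabeled arrestin peptide control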). The settings on record: FITC arrestin peptide, at 10 µM, stronger effect = higher value.
A short description of assay [12]: cytosolic pH regulators acting via V-ATPase – S. cerevisiae, pHLuorin, HTS validation (AID 504600; in the data active = response above about 15%;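 also: plate controls were DMSO for no effect and reference compound for full effect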). Particulars: V-ATPase proton transport, at 10 µM, stronger effect = higher value.
Assay [13] relates to anti-desmoglein-3 scFv antibody binding to human DSG3. Description: blockers of pathogenic pemphigus antibody–desmoglein-3 binding – biochemical, validation compound set, bead-based, flow cytometry, pilot screen (AID 588368;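 active = binding below the plate cutoff, the plate median minus 3 SD, with a reading above zero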;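 also: signal is the median channel fluorescence of bead-bound GFP antibody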). The settings on record: Protein G beads, DSG3-Fc, scFv-GFP binding, at 10 µM, stronger effect = lower value.
The test system of assay [14] is Botulinum neurotoxin type F light chain protease (Clostridium botulinum). In words: Clostridium botulinum type F light chain protease inhibitors, microsphere substrate cleavage, validation (AID 588459). The settings on record: multiplex microsphere protease substrate cleavage assay, flow cytometry; at 10 µM; stronger effect = higher value.
The target in assay [15] is Botulinum neurotoxin type A (Clostridium botulinum) (UniProt P0DPI0). In words: BoNT/A light chain protease inhibitors, biochemical, multiplex microsphere flow cytometry, validation set (AID 588460). The settings on record: at 10 µM, stronger effect = higher value.
Assay [16] addresses Lethal factor (Bacillus anthracis) (UniProt P15917). Description: Bacillus anthracis lethal factor inhibition, microsphere flow cytometry protease assay, validation at 10 µM (AID 588461). Particulars: multiplex microsphere protease cleavage assay, stronger effect = higher value.
For assay [17], the target named is ATP-binding cassette sub-family B member 6 (Homo sapiens) (UniProt Q9NP58). Description: blockers of ABCB6-driven porphyrin uptake – K562-ABCB6 cells, flow cytometry, validation set, pilot screen (AID 588550;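 active = inhibition above the screen-wide mean plus 3 SD, about 51%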;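 also: 0% = DMSO wells and 100% = benzethonium chloride 70 µM positive control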). Particulars: K562-ABCB6 porphyrin accumulation, 1 h, at 10 µM, stronger effect = higher value.
The nature of assay [18]: AML differentiation inducers, ER-HoxA9 marrow cells – cell-based, GFP/MAC1 double positive, flow cytometry, validation set, primary screen (AID 588685;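 active = differentiation response of at least 50%, scaled between solvent and reference control, from cells with both markers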;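 also: compound exposure lasts four days before antibody staining and flow analysis; 0% = DMSO wells and 100% = 5 µM fulvestrant positive control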). The settings on record: stronger effect = higher value.
A short description of assay [19]: Nile Red efflux blockade in pump-expressing yeast – validation compound set, multiplex, phenotypic, pilot screen (AID 588506;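 active = efflux inhibition above 0.42, the validation set average plus 4 SD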;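 also: Nile Red retained in cells so higher fluorescence means more efflux inhibition; 0 = negative control wells and 1 = enniatin B 25 µM full block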). The settings on record: S. cerevisiae pump-expressing triplex, Nile Red efflux flow cytometry; at 10 µM; stronger effect = higher value.

Sequence of Integrin beta-1 (Homo sapiens) + Integrin alpha-4 (Homo sapiens) (P05556 whole entry, looked up): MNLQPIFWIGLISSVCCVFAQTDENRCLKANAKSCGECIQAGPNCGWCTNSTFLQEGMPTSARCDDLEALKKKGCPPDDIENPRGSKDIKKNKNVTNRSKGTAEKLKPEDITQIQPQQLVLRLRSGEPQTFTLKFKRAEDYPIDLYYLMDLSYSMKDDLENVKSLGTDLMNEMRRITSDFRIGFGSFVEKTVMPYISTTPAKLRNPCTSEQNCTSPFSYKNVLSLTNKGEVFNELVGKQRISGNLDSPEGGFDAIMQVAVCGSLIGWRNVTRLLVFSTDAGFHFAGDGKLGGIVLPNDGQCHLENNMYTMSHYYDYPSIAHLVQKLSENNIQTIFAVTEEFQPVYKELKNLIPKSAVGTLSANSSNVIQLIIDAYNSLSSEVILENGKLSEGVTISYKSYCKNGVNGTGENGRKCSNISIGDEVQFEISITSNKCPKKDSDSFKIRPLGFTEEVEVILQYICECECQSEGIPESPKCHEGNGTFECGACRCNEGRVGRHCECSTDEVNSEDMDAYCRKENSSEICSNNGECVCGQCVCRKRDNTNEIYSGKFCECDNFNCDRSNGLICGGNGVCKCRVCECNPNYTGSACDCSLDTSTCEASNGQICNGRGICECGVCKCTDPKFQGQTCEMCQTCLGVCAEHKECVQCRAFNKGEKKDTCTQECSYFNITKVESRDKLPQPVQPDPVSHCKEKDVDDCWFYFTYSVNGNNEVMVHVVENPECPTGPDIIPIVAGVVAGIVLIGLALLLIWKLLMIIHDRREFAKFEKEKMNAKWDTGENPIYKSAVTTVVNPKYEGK
Sequence of Integrin beta-1 (Homo sapiens) + Integrin alpha-4 (Homo sapiens) (P13612 whole entry, looked up): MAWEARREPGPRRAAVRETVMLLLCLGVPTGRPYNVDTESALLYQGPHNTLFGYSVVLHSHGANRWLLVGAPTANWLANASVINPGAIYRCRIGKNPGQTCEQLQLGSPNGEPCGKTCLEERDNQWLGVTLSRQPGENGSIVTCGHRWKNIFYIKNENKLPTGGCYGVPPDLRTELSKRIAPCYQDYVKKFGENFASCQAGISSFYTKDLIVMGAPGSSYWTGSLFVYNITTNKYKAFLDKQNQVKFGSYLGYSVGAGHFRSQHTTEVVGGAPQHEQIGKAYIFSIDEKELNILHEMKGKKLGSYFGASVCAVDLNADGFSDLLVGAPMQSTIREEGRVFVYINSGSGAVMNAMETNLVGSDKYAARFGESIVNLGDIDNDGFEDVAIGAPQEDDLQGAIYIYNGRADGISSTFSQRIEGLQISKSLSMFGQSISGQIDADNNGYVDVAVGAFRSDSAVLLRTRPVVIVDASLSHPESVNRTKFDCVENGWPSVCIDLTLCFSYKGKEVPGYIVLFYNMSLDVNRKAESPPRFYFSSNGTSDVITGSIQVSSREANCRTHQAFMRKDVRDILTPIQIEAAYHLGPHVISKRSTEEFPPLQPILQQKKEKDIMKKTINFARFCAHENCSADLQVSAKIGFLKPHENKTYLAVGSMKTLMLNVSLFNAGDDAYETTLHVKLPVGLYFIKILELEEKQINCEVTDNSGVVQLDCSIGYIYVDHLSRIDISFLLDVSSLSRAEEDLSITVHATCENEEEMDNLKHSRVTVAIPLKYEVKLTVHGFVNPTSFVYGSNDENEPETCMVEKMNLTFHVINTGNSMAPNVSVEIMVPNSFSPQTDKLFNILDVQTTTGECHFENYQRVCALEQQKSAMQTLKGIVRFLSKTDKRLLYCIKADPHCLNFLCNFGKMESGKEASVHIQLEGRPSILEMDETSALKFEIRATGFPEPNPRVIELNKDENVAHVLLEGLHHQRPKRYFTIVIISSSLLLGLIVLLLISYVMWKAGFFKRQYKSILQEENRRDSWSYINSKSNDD
Sequence of Lethal factor (Bacillus anthracis) (P15917 whole entry, looked up): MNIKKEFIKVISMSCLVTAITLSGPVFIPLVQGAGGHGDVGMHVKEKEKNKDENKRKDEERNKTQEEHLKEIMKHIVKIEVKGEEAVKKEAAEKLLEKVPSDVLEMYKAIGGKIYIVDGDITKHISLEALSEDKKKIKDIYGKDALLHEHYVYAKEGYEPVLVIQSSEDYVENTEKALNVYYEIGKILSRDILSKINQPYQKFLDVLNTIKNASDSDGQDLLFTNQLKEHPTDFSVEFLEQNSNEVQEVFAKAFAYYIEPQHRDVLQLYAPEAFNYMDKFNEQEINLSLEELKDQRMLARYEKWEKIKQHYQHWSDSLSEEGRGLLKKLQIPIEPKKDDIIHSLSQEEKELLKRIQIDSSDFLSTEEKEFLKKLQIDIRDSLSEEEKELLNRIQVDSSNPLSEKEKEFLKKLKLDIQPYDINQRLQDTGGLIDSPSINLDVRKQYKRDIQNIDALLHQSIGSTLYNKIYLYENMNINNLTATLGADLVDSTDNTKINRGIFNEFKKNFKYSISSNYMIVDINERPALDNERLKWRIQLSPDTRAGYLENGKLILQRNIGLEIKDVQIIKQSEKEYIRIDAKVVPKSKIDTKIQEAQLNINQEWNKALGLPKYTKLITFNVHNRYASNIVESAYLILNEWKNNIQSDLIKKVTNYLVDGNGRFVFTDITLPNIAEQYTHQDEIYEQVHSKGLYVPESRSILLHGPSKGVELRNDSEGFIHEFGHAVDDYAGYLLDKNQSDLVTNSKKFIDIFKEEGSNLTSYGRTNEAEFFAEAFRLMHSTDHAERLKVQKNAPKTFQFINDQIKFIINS
Sequence of Beta-2 adrenergic receptor (Homo sapiens) (P07550 whole entry, looked up): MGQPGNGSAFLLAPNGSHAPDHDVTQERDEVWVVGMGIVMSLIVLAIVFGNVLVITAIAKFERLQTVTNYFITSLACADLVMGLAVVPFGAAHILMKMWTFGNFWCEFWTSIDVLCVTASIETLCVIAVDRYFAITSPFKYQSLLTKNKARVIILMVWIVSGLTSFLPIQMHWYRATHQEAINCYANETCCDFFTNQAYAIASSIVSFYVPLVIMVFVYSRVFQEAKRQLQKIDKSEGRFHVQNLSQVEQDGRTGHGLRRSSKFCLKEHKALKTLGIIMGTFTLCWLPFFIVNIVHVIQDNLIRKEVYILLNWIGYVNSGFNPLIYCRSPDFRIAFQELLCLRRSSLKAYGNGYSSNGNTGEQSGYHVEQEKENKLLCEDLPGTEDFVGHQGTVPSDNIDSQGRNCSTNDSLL
Sequence of Beta-adrenergic receptor kinase 1 (Homo sapiens) (P25098 whole entry, looked up): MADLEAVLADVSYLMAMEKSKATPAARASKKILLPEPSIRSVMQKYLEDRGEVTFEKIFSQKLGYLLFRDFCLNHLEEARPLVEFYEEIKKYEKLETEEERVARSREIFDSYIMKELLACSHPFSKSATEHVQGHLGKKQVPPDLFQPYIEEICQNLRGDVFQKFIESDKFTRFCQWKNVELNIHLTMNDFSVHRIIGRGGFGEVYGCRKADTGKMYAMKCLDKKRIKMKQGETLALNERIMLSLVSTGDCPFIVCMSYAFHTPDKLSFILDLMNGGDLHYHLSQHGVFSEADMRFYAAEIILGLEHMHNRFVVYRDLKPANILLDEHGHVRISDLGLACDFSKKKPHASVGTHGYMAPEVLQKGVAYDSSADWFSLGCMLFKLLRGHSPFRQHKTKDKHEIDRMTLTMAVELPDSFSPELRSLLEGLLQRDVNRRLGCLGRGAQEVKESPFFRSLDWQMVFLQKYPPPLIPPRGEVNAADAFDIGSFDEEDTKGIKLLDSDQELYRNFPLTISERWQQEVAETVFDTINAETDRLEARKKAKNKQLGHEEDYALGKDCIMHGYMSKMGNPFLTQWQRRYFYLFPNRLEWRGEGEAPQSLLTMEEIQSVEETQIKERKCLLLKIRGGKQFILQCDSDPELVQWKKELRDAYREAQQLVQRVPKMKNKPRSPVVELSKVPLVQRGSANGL
Sequence of ATP-binding cassette sub-family B member 6 (Homo sapiens) (Q9NP58 whole entry, looked up): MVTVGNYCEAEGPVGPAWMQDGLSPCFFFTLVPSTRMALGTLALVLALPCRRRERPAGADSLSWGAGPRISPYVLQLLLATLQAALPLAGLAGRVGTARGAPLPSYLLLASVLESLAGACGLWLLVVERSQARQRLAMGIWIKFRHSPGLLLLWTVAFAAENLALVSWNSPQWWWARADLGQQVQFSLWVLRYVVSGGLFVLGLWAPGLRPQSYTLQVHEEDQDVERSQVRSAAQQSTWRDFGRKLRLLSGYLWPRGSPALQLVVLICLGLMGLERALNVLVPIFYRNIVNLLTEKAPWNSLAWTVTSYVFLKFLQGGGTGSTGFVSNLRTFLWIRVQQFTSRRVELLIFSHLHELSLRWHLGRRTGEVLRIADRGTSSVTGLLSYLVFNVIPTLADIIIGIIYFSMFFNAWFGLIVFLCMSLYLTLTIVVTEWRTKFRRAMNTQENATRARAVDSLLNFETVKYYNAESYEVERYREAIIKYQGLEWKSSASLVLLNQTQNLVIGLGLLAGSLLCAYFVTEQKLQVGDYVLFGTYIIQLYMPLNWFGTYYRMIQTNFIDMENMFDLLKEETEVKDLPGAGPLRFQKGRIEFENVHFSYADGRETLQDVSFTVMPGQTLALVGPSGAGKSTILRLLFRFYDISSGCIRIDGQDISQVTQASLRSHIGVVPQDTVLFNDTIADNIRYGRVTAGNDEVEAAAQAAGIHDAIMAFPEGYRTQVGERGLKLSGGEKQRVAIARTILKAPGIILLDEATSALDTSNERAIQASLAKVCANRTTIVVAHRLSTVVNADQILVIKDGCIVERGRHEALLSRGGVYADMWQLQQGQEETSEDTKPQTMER

One may read the inhibition as the drop in the measured response relative to a control, in per cent. With `C[N+]1(C)[C@@H]2CC(OC(=O)[C@H](CO)c3ccccc3)C[C@H]1[C@@H]1O[C@@H]12` (stereo partly specified), the percent of DMSO control GFP in assay [1] was 97.8% (inactive) and 102% (inactive). In addition, the GFP response vs DMSO was 104% (inactive) and 114% (inactive) in assay [2]; 94.8% (inactive) and 112% (inactive) in assay [4]. Besides, in assay [3], the percent response of DMSO control is 99.7% (inactive) and 92% (inactive). For the same molecule, in assay [5], the GFP response, % of DMSO was 99.6% (inactive) and 104% (inactive). Moreover, the double positive events in [6] is 62.3% and 61.3%. Moreover, in [6], the vesicle binding response was 109% (inactive) and 5740% (inactive). Also, the inhibition in assay [7] was 12.3% (inactive) and -9.98% (inactive); in assay [11], 5.6% (inactive) and -2.35% (inactive); in assay [14], -3.5% (inactive) and 1.5% (inactive); in [15] it was -1.8% (inactive) and 0.7% (inactive); in assay [16], -5.6% (inactive) and 13.1% (inactive); in [17] it was -8% (inactive) and 5% (inactive). Besides, in [8], the superoxide response (% of plate) is 103% (inactive) and 114% (inactive). Also, in assay [9], the aptamer binding inhibition is -1% (inactive) and 1% (inactive). Besides, the response in [10] was 4.9% (inactive) and -6.87% (inactive); in assay [12], 3.4% (inactive) and -1.88% (inactive). Also, the binding (% of control) in assay [13] is 99.6% (inactive) and 101% (inactive). Further, in assay [18], the differentiation response was -6.03% (inactive) and -15.2% (inactive).

In the case of `C[C@@H]1O[C@@H](O[C@H]2C[C@@H](O)[C@]3(CO)[C@H]4[C@H](O)C[C@]5(C)[C@@H](C6=CC(=O)OC6)CC[C@]5(O)[C@@H]4CC[C@]3(O)C2)[C@H](O)[C@H](O)[C@H]1O`, the percent of DMSO control GFP in assay [1] was 108% (inactive). The GFP response vs DMSO in assay [2] is 104% (inactive); in [4] it was 107% (inactive). In addition, in assay [3], the percent response of DMSO control is 102% (inactive). Moreover, the GFP response, % of DMSO in assay [5] was 116% (inactive). In addition, the double positive events in [6] came out at 69%. For the same molecule, in assay [6], the vesicle binding response was 183% (inactive). For the same molecule, the inhibition in assay [7] was 1.44% (inactive); in [11], -1.72% (inactive); in assay [14], 0.6% (inactive); in [15] it was -0.5% (inactive); in assay [16], 0.4% (inactive); in [17], 4% (inactive). Besides, the superoxide response (% of plate) in assay [8] was 103% (inactive). In addition, the aptamer binding inhibition in assay [9] is 7% (inactive). Also, the figures for the response in [10] and in assay [12] were -22.9% (inactive) and 0.97% (inactive), respectively. For the same molecule, the binding (% of control) in [13] is 101% (inactive). The differentiation response in [18] is 1.91% (inactive).

As to `Cc1ccc2c(c1)C1CN(C)CCC1N2C(=O)Nc1cccc(Cl)c1` (stereo unspecified), in assay [1], the percent of DMSO control GFP was 99.5% (inactive). Also, the GFP response vs DMSO in assay [2] was 102% (inactive); in [4], 95.4% (inactive). The percent response of DMSO control in [3] was 109% (inactive). Further, the GFP response, % of DMSO in assay [5] is 102% (inactive). The molecule also yielded a double positive events in assay [6] of 56.9%. Also, the vesicle binding response in assay [6] was 242% (inactive). The inhibition in [7] is 30.5% (inactive); in assay [11], 27.7% (inactive); in [14], -0.9% (inactive); in [15], -0.1% (inactive); in assay [16] it was 0% (inactive); in [17], 4% (inactive). In addition, in assay [8], the superoxide response (% of plate) was 93.4% (inactive). Moreover, the aptamer binding inhibition in assay [9] is -3% (inactive). The response in [12] is -6.89% (inactive). Besides, the binding (% of control) in assay [13] was 102% (inactive). In assay [19], the efflux inhibition (fraction of control) is -0.09 (inactive). Moreover, the differentiation response in assay [18] is -18% (inactive).

Regarding `Cc1cccc(C)c1NC1=NCCCS1`, the percent of DMSO control GFP in [1] was 94.7% (inactive). Moreover, the GFP response vs DMSO is 104% (inactive) in assay [2] and 91.3% (inactive) in [4]. In addition, the percent response of DMSO control in assay [3] is 94.9% (inactive). Also, the GFP response, % of DMSO in assay [5] is 91.8% (inactive). Moreover, the double positive events in assay [6] amounted to 62.8%. For the same molecule, the vesicle binding response in [6] is 180% (inactive). In addition, the inhibition in assay [7] was 13.8% (inactive); in assay [11], 15.3% (inactive); in [14] it was -2.3% (inactive); in assay [15] it was -0.6% (inactive); in assay [16] it was 1.9% (inactive); in assay [17] it was 5% (inactive). Also, the superoxide response (% of plate) in [8] was 97.2% (inactive). Further, in [9], the aptamer binding inhibition is 2% (inactive). Further, the response in assay [12] is 1.52% (inactive). Further, the binding (% of control) in assay [13] is 102% (inactive). In assay [19], the efflux inhibition (fraction of control) was 0.18 (inactive). In addition, the differentiation response in assay [18] is -9.89% (inactive).
